Rows were chosen to be rich in hits. Some 0.51% of all compounds tested hit in one or more screens of this group.
AddAB inh = growth inhibition of E. coli expressing H. pylori AddAB, primary screen, AddAB inhibitor project, absorbance; inhibition, % at 11.9 µM; 330,000 tested, 0.29% active; AID 435030, 2010; in the data active = inhibition above about 12%;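 note: 0% = vehicle wells of infected cells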
phage Ecoli inh = growth loss of phage-infected E. coli, primary screen, RecBCD inhibitor project, absorbance, with phage, HTS; inhibition, % at 11.9 µM; 360,000 tested, 0.26% active; in the data active = inhibition above about 11%
E coli growth-1 = E. coli growth inhibition, primary screen, OD600. Escherichia coli growth, 23 h; hits give low values. OD600 absorbance (concentration not given with the values). 330,000 tested, 0.21% active;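 active = OD600 absorbance below the run mean of sample wells minus 3.6 SD, in any replicate, cut at about 0.56 in these data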
E coli growth-2 = E. coli V3065 growth inhibition, primary screen, counter-screen for AddAB inhibitor project, absorbance, OD600; 18 h; AID 449728, 2010; inhibition, % at 11.9 µM; 330,000 tested, 0.27% active;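 active = inhibition above the campaign's mean inhibition across all tested compounds plus 3 SD, cut at about 9.9% in these data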;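 note: uninfected addAB+ strain grown without phage in ampicillin broth; 0% = DMSO wells and 100% = ciprofloxacin 0.95 µg/ml wells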
Tat transport = E. coli Tat export inhibitors, primary screen, MC4100, TorA-mCherry reporter, fluorescence, single point. inhibition, % at 10 µM. 340,000 tested, 0.036% active;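 active = mean replicate inhibition at least 50% and at least half of replicates individually reaching 50%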;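 note: exported cargo escapes ClpAP degradation while cytoplasmic cargo is degraded and loses fluorescence; 0% = median of neutral control wells and 100% = median of NaSCN control wells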
RecBCD conf = growth loss of phage-infected RecBCD+ E. coli, confirmation, RecBCD inhibitor project, absorbance, E. coli V66, T4 gene 2 phage. shares compounds with phage Ecoli inh. E. coli V66 + T4 2- phage, growth OD. inhibition, % at 11.9 µM. 890 tested, 45% active;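 active = mean inhibition over triplicates exceeding the hit threshold derived in the original primary screen, cut at about 11% in these data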
Ecoli viability = E. coli viability inhibition, counter-screen for RecBCD inhibitor project, absorbance, high throughput | absorbance (OD) growth | 890 tested, 29% active | inhibition, % at 11.9 µM | shares compounds with phage Ecoli inh | AID 651983, 2013; in the data active = inhibition above about 20%;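 note: E. coli strain V66 grown with compound alone and no phage infection; 0% = bacteria with DMSO vehicle only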
AddAB phage OD = growth loss of phage-infected AddAB-carrying E. coli, confirmation, counter-screen for RecBCD inhibitor project, absorbance, E. coli V3065, T4 phage; shares compounds with phage Ecoli inh; inhibition, % at 11.9 µM; E. coli expressing H. pylori AddAB + T4 phage, OD growth; gene 2 mutant T4, recBCD-deleted host; 890 tested, 45% active;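 active = mean inhibition above the solvent-only control wells' mean plus 3 SD, cut at about 22% in these data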;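 note: higher means less bacterial growth from phage killing when AddAB is blocked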
The depositor's hits bear a star; / = not tested or not shown.

SMILES	AddAB inh	phage Ecoli inh	E coli growth-1	E coli growth-2	Tat transport	RecBCD conf	Ecoli viability	AddAB phage OD
Cc1nc2ccccn2c1C(=O)N/N=C/c1ccc([N+](=O)[O-])o1	9	7	/	6	-10	/	/	/
O=C(NNC(=O)c1cc2ccccc2cc1O)NC1CCCCC1	/	13*	0.73	/	2	9	9	5
O=C(C1=C(c2ccccc2)C(=O)c2ccccc2C1=O)c1ccccc1	/	11*	0.66	/	0	-4	-3	5
CCOC(=O)c1sc(NC(=O)Nc2ccccc2Cl)cc1C	4	8	0.7	6	-4	/	/	/
CC(C)CC(NC(=O)c1[nH]cnc1C(=O)NC(C)c1ccccc1)C(=O)OC(C)(C)C (configuration not stated)	/	/	0.64	/	/	/	/	/
COc1ccc(C=CC(=O)Nc2cc(S(=O)(=O)N3CCCCC3)ccc2N2CCCCC2)cc1OC	/	/	0.7	/	/	/	/	/
